Reference: the supplement of paper PMC13380429

Test system: Vero E6 infected with SARS-CoV-2
Experiment: inhibition of SARS-CoV-2 cytopathic effect; higher = more antiviral protection, active = above 15
Settings: 48 h

Measured: inhibition of SARS-CoV-2 cytopathic effect

Nc1ncnc(Nc2ccc(Cl)cc2)n1 [chlorazanil]
inactive: 1 nM 0.82% | 8.33 nM -0.51% | 100 nM -1.09% | 833.33 nM -1.03% | 10000 nM -2.14%

CN(C)CCOC(c1ccccc1)c1ccccc1 [diphenhydramine]
inactive: 1 nM 0.83% | 8.33 nM 0.08% | 100 nM -0.85% | 833.33 nM 0.48% | 10000 nM -0.92%

O=C(Nc1ccccc1)OCC(CN1CCCCC1)OC(=O)Nc1ccccc1 (stereo not given) [diperodon]
inactive: 1 nM 0.17% | 8.33 nM -0.37% | 100 nM 0.05% | 833.33 nM -2.3% | 10000 nM -5.11%

CC(C)CC(NC(=O)OCC1c2ccccc2-c2ccccc21)C(=O)O (stereo in doubt)
inactive: 1 nM 1.66% | 8.33 nM 2.4% | 100 nM 2.95% | 833.33 nM 3.51% | 10000 nM 0.68%

COc1cc(SC)ccc1C(=O)N1CCC(Cc2ccccc2)CC1
inactive: 1 nM 4.96% | 8.33 nM 7.9% | 100 nM 8.76% | 833.33 nM 9.01% | 10000 nM 7.35%

C[C@H]1COc2c(C3(N)CC3)c(F)cc3c(=O)c(C(=O)O)cn1c23 [pazufloxacin]
inactive: 1 nM -5.2% | 8.33 nM -1.82% | 100 nM 2.15% | 833.33 nM 0.57% | 10000 nM -3.15%

Cc1c(C)c(NCC(=O)N(C)C2CCN(Cc3ccc(C(N)=O)cc3)CC2)c(C)c(C)c1N
inactive: 1 nM -0.43% | 8.33 nM -0.21% | 100 nM 0.76% | 833.33 nM -0.15% | 10000 nM 2.16%
